Common to all, as to test: PBM binding z-score (relative to random genomic background probes); higher = stronger binding; sequences stand for … in GC…GCGATTGACAGCGTAGAATGAAGG
The test system of assay [1] is FXR:RXRa (NR concentration 270 nM, RXRa partner concentration 90 nM). In a few lines:
(§1)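 Random background probes are the reference for binding z-scores. These scores derive from regression-normalized fluorescence on custom Agilent 4×180K protein-binding microarrays incubated 1 h with ligand-free nuclear receptor dimers. Binding was detected with antibodies against each partner (one per run).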

Assay [2] has as its system LXRa:RXRa (NR concentration 270 nM, RXRa partner concentration 90 nM). The essentials: as §1
Assay [3] deals with LXRa homodimer (NR concentration 270 nM). In a few lines:
as §1

The subject of assay [4] is LXRb:RXRa (NR concentration 270 nM, RXRa partner concentration 90 nM). In a few lines: as §1
Assay [5] has as its system LXRb homodimer (NR concentration 270 nM). The essentials:
as §1

Assay [6] concerns PPARa:RXRa (NR concentration 270 nM, RXRa partner concentration 90 nM). The essentials:
as §1

In assay [7] the test system is PPARg:RXRa (NR concentration 180 nM, RXRa partner concentration 90 nM). The essentials:
as §1

Assay [8] concerns PPARg:RXRa 270nM:90nM, anti-RXR (NR concentration 270 nM, RXRa partner concentration 90 nM). In a few lines: as §1
In assay [9] the test system is PPARg:RXRa 30nM:10nM, anti-RXR (NR concentration 30 nM, RXRa partner concentration 10 nM). The essentials:
as §1

The test system of assay [10] is PPARg:RXRa 90nM:30nM, anti-RXR (NR concentration 90 nM, RXRa partner concentration 30 nM). The essentials:
as §1

For assay [11], the system named is PPARg:RXRa DBDmut IVT, anti-RXR (DBD mutation: RXRa K156A/R161A, NR concentration 270 nM, RXRa partner concentration 90 nM). The essentials:
as §1

The subject of assay [12] is PPARg:RXRa IVT, anti-PPARg (NR concentration 270 nM, RXRa partner concentration 90 nM). In a few lines:
as §1

Assay [13] relates to PPARg DBDmut:RXRa IVT, anti-PPARg (DBD mutation: PPARg1 K132A/R137A, NR concentration 270 nM, RXRa partner concentration 90 nM). The essentials:
as §1

Assay [14] concerns PPARg DBDmut IVT, anti-PPARg (DBD mutation: PPARg1 K132A/R137A, NR concentration 270 nM). The essentials: as §1
Assay [15] has as its system PPARg homodimer (NR concentration 180 nM). In a few lines: as §1
The test system of assay [16] is PXR:RXRa (NR concentration 270 nM, RXRa partner concentration 90 nM). In a few lines:
as §1

Assay [17] has as its system PXR homodimer (NR concentration 270 nM). The essentials: as §1
The subject of assay [18] is RARa:RXR (NR concentration 270 nM, RXRa partner concentration 90 nM). In a few lines: as §1
The subject of assay [19] is RARa homodimer (NR concentration 270 nM). The essentials:
as §1

In assay [20] the test system is RARb:RXRa (NR concentration 270 nM, RXRa partner concentration 90 nM). The essentials: as §1

Take TCTTGTAGATCAATAGAGGCTAAGAAAGTGCGCT: the PBM binding z-score was 0.509 in [1]; 0.411 in [2]; -0.573 in assay [3]; 0.151 in [4]; -0.421 in [5]; 0.411 in assay [6]. For the same sequence, the PBM binding z-score in assay [7] was -0.238; in assay [8] it was 0.977; in [9], 2.4; in assay [10], 1.84; in assay [11], 1.51; in [12], 0.473. The PBM binding z-score in [13] was 0.414; in [14], 0.266; in assay [15] it was 0.0391; in assay [16], 0.573; in assay [17], 0.17; in assay [18] it was 0.468. Moreover, the PBM binding z-score is -0.133 in [19] and 0.203 in assay [20].

Regarding CCTAGGTGGTCAAGGTCACACACGCTATAGGTAC, the PBM binding z-score worked out at 4.58 in [1]; 3.67 in [2]; 1.51 in [3]; 3.57 in [4]; 0.536 in assay [5]; 4.35 in assay [6]. For the same sequence, the PBM binding z-score turned out to be 3.72 in [7]; 3.83 in assay [8]; 1.19 in [9]; 2.85 in assay [10]; 1.34 in assay [11]; 3.54 in assay [12]. The PBM binding z-score in assay [13] stood at 0.368; in assay [14], 0.561; in assay [15] it was 4.82; in assay [16], 4.24; in assay [17] it was 1.58; in [18], 4.44. Moreover, the PBM binding z-score in assay [19] is 1.3; in assay [20], 4.22.

Regarding TCTATTAGTTGAAGGGCATCCGACGAGTCCGTTT, the PBM binding z-score was 0.895 in assay [1]; 0.85 in [2]; 0.486 in assay [3]; 0.661 in assay [4]; 0.284 in assay [5]; 0.934 in assay [6]. The PBM binding z-score is 0.123 in assay [7]; 2.03 in assay [8]; 3.75 in assay [9]; 2.78 in assay [10]; 2.32 in assay [11]; 0.399 in assay [12]. Moreover, the PBM binding z-score in assay [13] was found to be 0.276; in assay [14], 0.308; in assay [15], 1.24; in [16] it was 0.775; in assay [17] it was 1.03; in assay [18] it was 0.683. Besides, the PBM binding z-score in assay [19] came out at 1.77; in [20], 1.24.

For CTCGAAAGGTCGGTTGAGCTGAGTATACGGATAA, the PBM binding z-score in assay [1] is 1.24; in [2], 0.827; in [3], -0.605; in assay [4] it was 0.855; in [5], -0.258; in assay [6], 2. The PBM binding z-score is 0.00937 in assay [7]; 0.523 in assay [8]; -0.12 in assay [9]; 0.207 in assay [10]; 0.0426 in assay [11]; 0.318 in [12]. The PBM binding z-score in [13] was -0.21; in [14], -0.532; in [15] it was 0.0115; in assay [16], 0.392; in assay [17], -0.439; in assay [18], 0.834. The PBM binding z-score in [19] stood at 0.167; in assay [20] it was 2.58.

ACAGACAGGTGAGTGCAGGTAACTCAGCTGGACG: the PBM binding z-score in [1] is 0.0345; in assay [2], -0.289; in [3], -0.365; in assay [4], -0.549; in assay [5] it was -1.06; in assay [6] it was -0.0295. Moreover, the PBM binding z-score in assay [7] is 0.62; in assay [8], -0.199; in [9], -0.134; in assay [10], -0.571; in assay [11], 0.771; in [12] it was 1.05. In addition, the PBM binding z-score is 0.0571 in assay [13]; -0.297 in assay [14]; -0.465 in assay [15]; -0.0581 in assay [16]; -0.0579 in [17]; -0.416 in assay [18]. Further, the PBM binding z-score was -0.183 in [19] and 0.35 in assay [20].

Consider TGAATGAGGTTATAAGATCAGGGTACGTTGCAAA, for which the PBM binding z-score in [1] stood at 1.46; in [2], 1.39; in assay [3] it was 0.0526; in [4], 1.44; in [5], 0.315; in assay [6], 2.72. Moreover, the PBM binding z-score in assay [7] is 1.53; in [8], 1.96; in [9], 0.789; in assay [10], 1.23; in assay [11], 0.889; in assay [12], 1.69. Also, the PBM binding z-score is 1.22 in assay [13]; 0.612 in assay [14]; 0.135 in [15]; 1.17 in assay [16]; 0.33 in [17]; 1.74 in [18]. The PBM binding z-score in assay [19] was determined as 0.229; in [20], 1.27.

Values taken from the supplement of paper PMC6555819.
